Results published in PubChem BioAssay (Tox21).
Calls of active or inactive are those of the source. Unless noted, calls come from the whole dose curve; as a rule, active = well fitted cell-killing curve with a large enough effect in the repeat runs; inconclusive = weak or mixed curves, or effect the other way; inactive = no such curve, though single readings can be large or run the other way.

molecular target: Glucocorticoid receptor (Homo sapiens) (UniProt P04150); assay: qHTS assay to identify small molecule agonists of the glucocorticoid receptor (GR) signaling pathway (AID 720691; active = well fitted activation curve with a large enough effect in the signal ratio in the repeat runs, not every such curve was filed as active; inconclusive = weak or mixed curves, or effect the other way; inactive = no such curve, though single readings can be large or run the other way; the % refers to the signal ratio); settings: GR-bla HeLa, beta-lactamase reporter ratio, 18 h; series mostly up to 62.4 µM; activation: at the top concentration
Sequence (P04150 whole entry, looked up): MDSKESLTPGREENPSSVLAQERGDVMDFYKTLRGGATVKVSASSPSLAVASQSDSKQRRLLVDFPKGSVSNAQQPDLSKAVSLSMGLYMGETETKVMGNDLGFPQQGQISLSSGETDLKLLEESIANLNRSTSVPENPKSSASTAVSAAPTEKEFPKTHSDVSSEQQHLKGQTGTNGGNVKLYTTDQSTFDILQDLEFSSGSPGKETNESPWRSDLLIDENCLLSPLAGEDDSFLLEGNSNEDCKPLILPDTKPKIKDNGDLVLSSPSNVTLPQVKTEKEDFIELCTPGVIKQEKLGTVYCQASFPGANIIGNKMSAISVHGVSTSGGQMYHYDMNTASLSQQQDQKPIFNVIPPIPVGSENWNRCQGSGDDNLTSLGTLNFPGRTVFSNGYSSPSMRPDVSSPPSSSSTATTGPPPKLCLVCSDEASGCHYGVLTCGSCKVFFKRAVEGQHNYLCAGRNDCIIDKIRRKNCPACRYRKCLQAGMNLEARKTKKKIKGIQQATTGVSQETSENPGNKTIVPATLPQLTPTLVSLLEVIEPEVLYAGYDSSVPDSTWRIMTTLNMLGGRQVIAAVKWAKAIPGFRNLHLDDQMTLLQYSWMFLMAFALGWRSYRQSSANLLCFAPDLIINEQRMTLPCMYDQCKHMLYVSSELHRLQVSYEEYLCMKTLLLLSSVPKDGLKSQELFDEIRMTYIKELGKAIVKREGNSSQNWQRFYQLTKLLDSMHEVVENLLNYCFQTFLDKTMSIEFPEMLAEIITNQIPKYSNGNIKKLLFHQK
Procedure, shortened: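 GR-bla HeLa cells (beta-lactamase reporter under glucocorticoid response element) were plated 4 h at 37 C/5% CO2, given compounds in DMSO, and incubated 18 h at 37 C. LiveBLAzer B/G FRET substrate was added for 2 h at room temperature, then fluorescence intensity read.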
% is set by controls: 0 for no effect and ±100 for the full control effect; potency is the fitted concentration of half-maximal effect.

Row | SMILES | activation | Potency
1 | CN[C@@]1(c2ccccc2Cl)CCCCC1=O | -3.08% (inactive) | –
2 | CCNC1(c2cccs2)CCCCC1=O (configuration not stated) | 0.0232% [at 29.2 µM] (inactive) | –
3 | CNC(C)CC1CCCCC1 (configuration not stated) | 0.116% (inactive) | –
4 | CCC1(c2ccccc2)C(=O)NC(=O)N(C)C1=O (configuration not stated) | 0.908% (inactive) | –
5 | COc1cc([C@@H]2c3cc4c(cc3[C@@H](O)[C@H]3COC(=O)[C@H]23)OCO4)cc(OC)c1O | -0.528% (inactive) | –
6 | C/C=C(\CC)C(=O)NC(N)=O | -0.258% (inactive) | –
7 | C[C@]12CCC(=O)C[C@@H]1CC[C@@H]1[C@@H]2CC[C@@]2(C)[C@H]1CC[C@]2(C)O | -10.5% (inactive) | –
8 | Cc1nnc2n1-c1ccc(Cl)cc1C(c1ccccc1)=NC2 | -6.23% (inactive) | –
9 | N#CC(C#N)=Cc1cc(O)c(O)c(O)c1 | -3.94% (inactive) | –
10 | CCCSc1cc(OC)c(CCN)cc1OC | -8.84% [at 79.2 µM] (inactive) | –
11 | O=C(O)CCCO | -2.8% [at 79.2 µM] (inactive) | –
12 | O=P1(N(CCCl)CCCl)NC(OO)CCO1 (configuration not stated) | 0.458% (inactive) | –
13 | O=C1CN=C(c2ccccc2)c2cc(Cl)ccc2N1 | -7.55% (inactive) | –
14 | C=C[C@H]1CN2CC[C@H]1C[C@H]2[C@H](OC(=O)OCC)c1ccnc2ccc(OC)cc12 | -1.87% (inactive) | –
15 | CCc1cc(OC)c(C[C@@H](C)N)cc1OC | -2.93% [at 79.2 µM] (inactive) | –
16 | C[C@@H]1[C@@H]2Cc3ccc(O)cc3[C@@]1(C)CCN2CC1CC1 | 1.11% (inactive) | –
17 | C[C@@H]1[C@H]2Cc3ccc(O)cc3[C@]1(C)CCN2C | -1.53% [at 79.2 µM] (inactive) | –
18 | C=CCC1([C@@H](C)CCC)C(=O)NC(=O)NC1=O | -5.71% (inactive) | –
19 | c1ccc2c(c1)Sc1ccccc1N2C[C@@H]1CN2CCC1CC2 | -2.11% (inactive) | –
20 | CC[C@H]1[C@@H]2C[C@H]3[C@@H]4N(C)c5ccccc5[C@]45C[C@@H](C2[C@H]5O)N3[C@@H]1O (some centres not stated) | -3.17% [at 29.2 µM] (inactive) | –
21 | CC(N)Cc1ccc2c(c1)OCO2 (configuration not stated) | 3.74% (inactive) | –
22 | CN1c2ccccc2C(NCCCCCCC(=O)O)c2ccc(Cl)cc2S1(=O)=O (configuration not stated) | -5.59% (inactive) | –
23 | CN[C@]1(c2ccccc2Cl)CCCCC1=O | -7.12% (inactive) | –
24 | C[C@]12CC[C@@H]3c4ccc(OC(=O)N(CCCl)CCCl)cc4CC[C@H]3[C@@H]1CC[C@@H]2OP(=O)(O)O | – | inactive
25 | CC(=O)[C@@]1(O)CC[C@H]2[C@@H]3CCC4=CC(=O)CC[C@]4(C)C3(F)[C@@H](O)C[C@@]21C (some centres not stated) | – | 0.19 µM [inconclusive] (active)

molecular target: Glucocorticoid receptor (Homo sapiens) (UniProt P04150); assay: qHTS assay to identify small molecule antagonists of the glucocorticoid receptor (GR) signaling pathway (AID 720692; active = well fitted inhibition curve with a large enough effect in the signal ratio in the repeat runs, not every such curve was filed as active; inconclusive = weak or mixed curves, or effect the other way; inactive = no such curve, though single readings can be large or run the other way; the % refers to the signal ratio); settings: GR-bla HeLa, beta-lactamase FRET ratio, dexamethasone-stimulated, 18 h; series mostly up to 58.5 µM; activity change, negative = inhibition: at the top concentration
Procedure, shortened: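 GR-bla HeLa cells (beta-lactamase reporter under glucocorticoid response element) were pre-plated 4 h at 37 C, treated with compounds plus 5 nM dexamethasone (final) for 18 h, then read by LiveBLAzer B/G FRET fluorescence after 2 h.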

Row | SMILES | activity change, negative = inhibition | Potency
26 | CN[C@@]1(c2ccccc2Cl)CCCCC1=O | -0.615% (inactive) | –
27 | CCNC1(c2cccs2)CCCCC1=O (configuration not stated) | 11.4% [at 27 µM] (inactive) | –
28 | CNC(C)CC1CCCCC1 (configuration not stated) | 0.345% (inactive) | –
29 | CCC1(c2ccccc2)C(=O)NC(=O)N(C)C1=O (configuration not stated) | -0.56% (inactive) | –
30 | C/C=C(\CC)C(=O)NC(N)=O | -11.9% (inactive) | –
31 | C[C@]12CCC(=O)C[C@@H]1CC[C@@H]1[C@@H]2CC[C@@]2(C)[C@H]1CC[C@]2(C)O | – | 8.49 µM (active)
32 | Cc1nnc2n1-c1ccc(Cl)cc1C(c1ccccc1)=NC2 | – | 6.01 µM (active)
33 | CCCSc1cc(OC)c(CCN)cc1OC | -11% [at 78.9 µM] (inactive) | –
34 | O=C(O)CCCO | -2.2% [at 78.9 µM] (inactive) | –
35 | O=P1(N(CCCl)CCCl)NC(OO)CCO1 (configuration not stated) | -0.293% (inactive) | –
36 | O=C1CN=C(c2ccccc2)c2cc(Cl)ccc2N1 | – | 23.9 µM (active)
37 | C=C[C@H]1CN2CC[C@H]1C[C@H]2[C@H](OC(=O)OCC)c1ccnc2ccc(OC)cc12 | -4.45% (inactive) | –
38 | CCc1cc(OC)c(C[C@@H](C)N)cc1OC | -5.89% [at 78.9 µM] (inactive) | –
39 | Clc1ccc(C(Cn2ccnc2)OCc2csc3c(Cl)cccc23)c(Cl)c1 (configuration not stated) | 8.59% [at 27 µM] (inactive) | –
40 | C[C@@H]1[C@@H]2Cc3ccc(O)cc3[C@@]1(C)CCN2CC1CC1 | 0.841% (inactive) | –
41 | C=CCC1([C@@H](C)CCC)C(=O)NC(=O)NC1=O | -14% (inactive) | –
42 | c1ccc2c(c1)Sc1ccccc1N2C[C@@H]1CN2CCC1CC2 | 1.42% (inactive) | –
43 | CC[C@H]1[C@@H]2C[C@H]3[C@@H]4N(C)c5ccccc5[C@]45C[C@@H](C2[C@H]5O)N3[C@@H]1O (some centres not stated) | -10.7% [at 27 µM] (inactive) | –
44 | CN[C@]1(c2ccccc2Cl)CCCCC1=O | 1.59% (inactive) | –
45 | C[C@]12CC[C@@H]3c4ccc(OC(=O)N(CCCl)CCCl)cc4CC[C@H]3[C@@H]1CC[C@@H]2OP(=O)(O)O | -12.2% (inactive) | –

system: not listed separately; assay: qHTS assay to identify small molecule antagonists of the glucocorticoid receptor (GR) signaling pathway - cell viability counter screen (AID 720693); settings: GR-bla HeLa viability, CellTiter-Glo luminescence, 18 h, with 5 nM dexamethasone present; series mostly up to 58.5 µM; viability change, negative = cytotoxic: at the top concentration; note: nearly all actives have a fitted effect of over 55% in size

Row | SMILES | viability change, negative = cytotoxic | Potency
46 | CN[C@@]1(c2ccccc2Cl)CCCCC1=O | -0.954% (inactive) | –
47 | CCNC1(c2cccs2)CCCCC1=O (configuration not stated) | 6.37% [at 27 µM] (inactive) | –
48 | CNC(C)CC1CCCCC1 (configuration not stated) | 0.907% (inactive) | –
49 | CCC1(c2ccccc2)C(=O)NC(=O)N(C)C1=O (configuration not stated) | 4.9% (inactive) | –
50 | COc1cc([C@@H]2c3cc4c(cc3[C@@H](O)[C@H]3COC(=O)[C@H]23)OCO4)cc(OC)c1O | -23.2% (inactive) | –
51 | CN1CC[C@@]23CCCC[C@@H]2[C@@H]1Cc1ccc(O)cc13 | -10.8% (inactive) | –
52 | CNC(C)Cc1ccccc1 (configuration not stated) | 2.54% (inactive) | –
53 | CCCCNC(C)(C)[P+](=O)O | -2.34% (inactive) | –
54 | O=C1C[C@@H]2OCC=C3CN4CC[C@]56c7ccccc7N1[C@H]5[C@H]2[C@H]3C[C@H]46 (tested in a mixture with another compound) | – | inactive
55 | C/C=C(\CC)C(=O)NC(N)=O | -0.0303% (inactive) | –
56 | C[C@]12CCC(=O)C[C@@H]1CC[C@@H]1[C@@H]2CC[C@@]2(C)[C@H]1CC[C@]2(C)O | -19.7% (inactive) | –
57 | Cc1nnc2n1-c1ccc(Cl)cc1C(c1ccccc1)=NC2 | -7.63% (inactive) | –
58 | N#CC(C#N)=Cc1cc(O)c(O)c(O)c1 | -0.643% (inactive) | –
59 | CCCSc1cc(OC)c(CCN)cc1OC | 12.4% [at 78.9 µM] (inactive) | –
60 | O=C(O)CCCO | -4.52% [at 78.9 µM] (inactive) | –
61 | Oc1ccc2c3c1O[C@H]1[C@@H](O)C=C[C@H]4[C@H](C2)NCC[C@@]341 | 3.1% (inactive) | –

Row | SMILES | viability change, negative = cytotoxic | Potency
62 | COC(=O)[C@H]1[C@@H](OC(=O)c2ccccc2)C[C@@H]2CC[C@H]1N2C | -0.464% (inactive) | –
63 | O=C1CN=C(c2ccccc2)c2cc(Cl)ccc2N1 | -10.4% (inactive) | –
64 | C[C@]12CC[C@H]3[C@@H](CCC4=C(Cl)C(=O)CC[C@@]43C)[C@@H]1CC[C@@H]2O | -29.3% (inactive) | –
65 | Clc1ccc(C(Cn2ccnc2)OCc2csc3c(Cl)cccc23)c(Cl)c1 (configuration not stated) | -0.233% [at 27 µM] (inactive) | –
66 | C[C@@H]1[C@@H]2Cc3ccc(O)cc3[C@@]1(C)CCN2CC1CC1 | 0.932% (inactive) | –
67 | C[C@@H]1[C@H]2Cc3ccc(O)cc3[C@]1(C)CCN2C | -6.52% [at 78.9 µM] (inactive) | –
68 | CC(C)C[C@H]1C(=O)N2CCC[C@H]2[C@]2(O)O[C@](NC(=O)[C@@H]3C[C@@H]4c5cccc6[nH]cc(c56)C[C@H]4N(C)C3)(C(C)C)C(=O)N12 | 5.38% (inactive) | –
69 | [H+].[H+].[Hg+2].[O-]B([O-])[O-].[c-]1ccccc1 | – | 2.68 µM (active)
70 | C=CCC1([C@@H](C)CCC)C(=O)NC(=O)NC1=O | -2.04% (inactive) | –
71 | c1ccc2c(c1)Sc1ccccc1N2C[C@@H]1CN2CCC1CC2 | 5.01% (inactive) | –
72 | C[C@@H](Cc1ccccc1)NCCC(c1ccccc1)c1ccccc1 | -4.04% [at 27 µM] (inactive) | –
73 | CC[C@H]1[C@@H]2C[C@H]3[C@@H]4N(C)c5ccccc5[C@]45C[C@@H](C2[C@H]5O)N3[C@@H]1O (some centres not stated) | 9.92% [at 27 µM] (inactive) | –
74 | CN1c2ccccc2C(NCCCCCCC(=O)O)c2ccc(Cl)cc2S1(=O)=O (configuration not stated) | 3.11% (inactive) | –
75 | CN[C@]1(c2ccccc2Cl)CCCCC1=O | 11% (inactive) | –
76 | C[C@]12CC[C@@H]3c4ccc(OC(=O)N(CCCl)CCCl)cc4CC[C@H]3[C@@H]1CC[C@@H]2OP(=O)(O)O | -2.8% (inactive) | –
77 | CC(=O)[C@@]1(O)CC[C@H]2[C@@H]3CCC4=CC(=O)CC[C@]4(C)C3(F)[C@@H](O)C[C@@]21C (some centres not stated) | -5.41% (inactive) | –
